The source made the active and inactive calls.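 The calls were made as follows: active = z-score of at least 1.8 in each of two replicates, scored against plate mean and spread of sample wells; inactive = the rest.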

This assay in a line: galactose survival enhancers in mitochondrial complex I cybrids – cell-based, galactose medium, ATP luminescence, primary screen (AID 1645843).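 Also: positive z means more ATP and so rescue of galactose-driven cybrid death.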 The note with it: complex I mutant cybrid cells, 72 h, stronger effect = higher value.
Consider `O=C(C1CCCCCC1)N1CCC(n2cc(-c3ccsc3)nn2)CC1`, for which the z-score is -0.215 (inactive).
With `COc1ccc(CN[C@@H]2CS(=O)(=O)C[C@H]2O)cc1OCc1ccc(F)cc1` the figure was -0.735 (inactive).
Take `COc1ccc(F)cc1-c1ccc2ccccc2n1`: the z-score is -0.15 (inactive).
As to `Cc1cccc2c(C(=O)N3CCN(C)C(=O)C3C)cc(-c3cnc(N)nc3)nc12` (stereo not given), the z-score was 2.6 (inactive).
For `O=C(C(=O)N1CCCCC1c1nc2ccc(F)cc2[nH]1)c1ccccc1` (stereo not given), the z-score is 0.05 (inactive).
Turning to `CCc1c(C(=O)N2CCCN(C(C)=O)CC2)csc1C`, the z-score was -0.54 (inactive).
Regarding `Cc1ccc2nc(-c3cnc(C(C)(C)C)nc3)cc(C(=O)N(C)C(C)C)c2c1`, the z-score is -0.47 (inactive).
For the molecule `Cc1ccc(C)c(-c2c(C)sc3ncn(C4CCN(C)C4=O)c(=O)c23)c1` (stereo not given), the z-score is 0.12 (inactive).
On to `Cc1ccc(F)cc1-c1cccc(C(=O)c2nccn2C)c1`, for which the z-score is -0.54 (inactive).
For `O=c1c2ccc(C(F)(F)F)cc2ncn1CCC1CCCCN1C1CCCC1` (stereo not given), the z-score is -0.69 (inactive).
With `COc1cc(F)c(C(=O)N(C)CC2CCCCN2C)c(F)c1` (stereo not given) the figure was -0.575 (inactive).
Next, `CC(C)c1cc(C(=O)N2CCCC(c3ccccc3)C2)on1` (stereo not given): -0.55 (inactive); `CC(=O)c1cc(CC(=O)NCc2cc(F)c(F)cc2F)cs1`: -0.01 (inactive); `CCCN1CCC(N2CCC(n3cc(-c4ccccc4)nn3)CC2)CC1`: 0.325 (inactive).
With `CC(C)c1ncc(-c2cc(C(=O)N(C)C(C)C)c3ccc(F)cc3n2)cn1` the figure was -0.51 (inactive); with `CN(C)Cc1cn(CC2CCN(C(=O)CC3CCCCCC3)CC2)nn1`, -0.47 (inactive).
`COc1ccc(F)cc1-c1cnn(CC(=O)Nc2cc(C)nn2C)c1`: the z-score was 0.085 (inactive).
For the molecule `Cc1ccn(CCN2CCC(Oc3cccc(Cl)c3)CC2)n1`, the z-score was 0.135 (inactive).
In the case of `Cc1cc(C)c(CNC(C)CCC(C)C)c(C)c1CO` (stereo not given), the z-score was 0.435 (inactive).
As to `O=C(C1CCCCCC1)N1CCC(n2cc(-c3ccccc3)nn2)CC1`, the z-score is -0.495 (inactive).
In the case of `CCCN(C(=O)c1cccc(C#CC(C)(C)O)c1)C(CC)CC`, the z-score is -0.23 (inactive).
On to `c1ccc(-c2nc3c(cnn3C3CCCCC3)[nH]2)c(Cn2cccn2)c1`, for which the z-score is 0.525 (inactive).
As to `COc1ccc(-c2ncnc3sc(C)c(C)c23)c(OC)c1`, the z-score is 0.66 (inactive).
Consider `COc1ccccc1C(=O)N1CCN(C(=O)c2nc3ccccc3c(=O)[nH]2)CC1`, for which the z-score was 0.365 (inactive).
Regarding `CC(C)(C)CN1CCN(CC2CC2)C(CCO)C1` (stereo not given), the z-score is 0.35 (inactive).
For `CC(C)Oc1ccc(Cl)cc1-c1nnc2ccc(Cl)cn12`, the z-score is 0.31 (inactive).
For the molecule `O=C1NCCN(C(=O)c2ccc(Cl)c(F)c2)C1Cc1ccccc1` (stereo not given), the z-score was -0.565 (inactive).
Consider `CC(CCc1ccc(O)cc1)NC1CCCCCC1` (stereo not given), for which the z-score was -0.855 (inactive).
For `Cc1nc2cc(C(=O)N3CCN(C)C(=O)C3)ccc2s1`, the z-score is -0.24 (inactive).
`CCCc1cn(CC2CCN(C(=O)[C@@H](N)[C@@H](C)CC)CC2)nn1`: the z-score is -0.24 (inactive).
Consider `Cc1cc(CC(=O)Nc2cc(C)nn2C2CCCCC2)on1`, for which the z-score is 0.225 (inactive).
Regarding `Cc1ccc(NC(=O)c2csc(Cc3ccccc3)n2)cn1`, the z-score is -1.08 (inactive).
Regarding `CC[C@H](C)[C@H](N)C(=O)N1CCC(Cn2cc(-c3ccc(F)cc3)nn2)CC1`, the z-score was -0.33 (inactive).
With `Cc1nnc(NC(=O)N2CCCN(c3ccncc3C)CC2)s1`, the z-score was -0.57 (inactive).
For the molecule `O=C(C1CCCCCC1)N1CCC(n2cc(C3CC3)nn2)CC1`, the z-score was -0.53 (inactive).
With `O=C(C1CCCCCC1)N1CCc2[nH]nc(C3CCC3)c2C1` the figure was 0.435 (inactive); with `Cc1cccc2c(C(=O)N(C)C(C)C)cc(-c3cnn(C(C)(C)C)c3)nc12`, 1.41 (inactive); with `COc1cccc(-n2cc(-c3ccnc(N4CCCN(C(C)=O)CC4)n3)cn2)c1`, -1.14 (inactive).
Regarding `CC(C)c1ncc(C(=O)N2CCC(n3cc(-c4ccccn4)nn3)CC2)cn1`, the z-score was 0.26 (inactive).
As for `Cc1ccc(-c2ncccc2OC2(C(=O)O)CCCC2)cc1C`, the z-score was -0.735 (inactive).

Values taken from PubChem BioAssay.
